A selection: hits, their analogues and other compounds. The true share with any hit is near 20%.
HCMV antiviral: human cytomegalovirus inhibition; HFF cells, HCMV-luciferase reporter, 72 h; active compounds read low; activity change, negative = inhibition, % at 57.5 µM; 410,000 tested, 4.5% active; AID 1259415; in the data active means activity change below about -60%; inconclusive means no clear call, values can overlap the other calls; inactive means above about -39%; further: on the % scale 0 is the no-effect control and ±100 the full control effect
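Luciferase read-out from HCMV-luciferase-infected HFFs (MOI 1 PFU/cell) 72 h post infection at 37C; compounds added after 16 h cell attachment; activity normalized between buffer-only basal and Salinomycin (10uM) inhibitor controls.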
Shiga toxin inh: blocks Shiga toxin action in Vero cells. 290,000 tested, 9.2% active. Vero cells, Shiga toxin protein synthesis inhibition reporter. inhibition, % at 38.7 µM; in the data active means inhibition mostly above about 28%, no sharp cut-off; inactive means mostly below about 43%; further: 0% is about no effect
Pf growth 48h: inhibits P. falciparum growth in the first generation, 48 h | P. falciparum luciferase growth in erythrocytes, 48 h | Potency, µM (highest dose often 28.7 µM), inactives show at the highest dose activity change, negative = inhibition, most hits filed as inhibitors | 310,000 tested, 5.9% active; further: potency means the concentration at half of the fitted maximal effect; on the % scale 0 is the no-effect control and ±100 the full control effect
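Firefly luciferase activity from engineered P. falciparum reports growth; inhibitors lower the luminescent signal. Cultures contained 2% hematocrit erythrocytes at 0.1% final parasitemia.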
Cycloheximide cs: affects cycloheximide protein synthesis inhibition readout, counter-screen; cell reporter, cycloheximide protein synthesis inhibition counterscreen; 300,000 tested, 12% active; max response, %; in the data active means max response mostly above about 13%, no sharp cut-off; inactive means mostly below about 14%; further: read at 38.3 µM for the half of the compounds with a filed dose; 0% is about no effect
Pf growth 96h: P. falciparum growth inhibition at 96 hour, primary screen for plastid delayed-death inhibitors; 320,000 tested, 6.9% active; P. falciparum luciferase reporter growth, 96 h; Potency, µM (series often up to 28.7 µM), without a hit: top-dose activity change, negative = inhibition, actives largely listed as inhibitors; further: potency means the concentration at half of the fitted maximal effect; on the % scale 0 is the no-effect control and ±100 the full control effect
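Delayed-death screen, second-generation endpoint: infected erythrocytes, 2% hematocrit, 0.05% parasitemia final; 96 hours at 37 C, 5% CO2; luciferase detection reagent; luminescence decrease equals reduced growth.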
* hit, by the source's call; ? = inconclusive; · = no result shown; + = active, no number; [ ] = another dose, or the depositor's remark. Unless noted, the call rests on the fitted dose curve; in most records, active means well fitted inhibition curve with a large enough effect; inconclusive means small, poorly fitted or top-dose-only effect, or another doubt; inactive means no such curve, though single readings can be large or run the other way.

SMILES	HCMV antiviral	Shiga toxin inh	Pf growth 48h	Cycloheximide cs	Pf growth 96h
c1ccc(-c2nnc(OCC3CCCO3)c3ccccc23)cc1 (stereo not given)	-39	-3	-3%	-2	72%
COc1ccc2oc(=O)c(C(=O)NCCc3c(C)[nH]c4c(Cl)cccc34)cc2c1	-7	·	·	·	·
O=C(NCCN1CCOCC1)c1cccn2c(=O)c3c4c(sc3nc12)CCCC4	·	-5	-14%	-1	-7%
CC(C)CC(=O)c1c[nH]c(C(=O)NCc2ccc(F)cc2)c1	?	18	4%[0.00184 µM]	-2	-7%
O=C(N/N=C/c1cccc([N+](=O)[O-])c1)c1cc(-c2ccc3c4c(cccc24)CC3)n[nH]1	?	1	0%	-3	?
CCOC(=O)N=Nc1c(O)n(C)c2ccccc12	32	26	35%	10	87%
CCCCC(=O)NC(c1ccco1)c1cc(Cl)c2cccnc2c1O (stereo not given)	-96*	-18	?	-2	29%
O=C(N/N=C/c1ccccc1OC(=O)c1ccc2c(c1)OCO2)c1cccc(F)c1	?	64*	9%	16	6%
CCn1c(-c2ccccn2)nc2cc(S(=O)(=O)N(C)C)ccc21	-7	40	46%	17*	43%
CC(=O)c1cc2c(cc1NS(=O)(=O)c1ccccc1Br)OCO2	-12	27	-9%	-1	11%
CCn1c(SCC(=O)c2ccc([N+](=O)[O-])cc2)nnc1-c1ccc(Cl)cc1	-1	·	·	·	·
O=[N+]([O-])c1ccc(-c2nc(-c3ccc(F)cc3)c(-c3ccncc3)[nH]2)cc1	·	-6	·	9	·
O=C(OCc1nc2ccccc2s1)c1ccc([N+](=O)[O-])o1	·	1	13%	7	31%
CN(C)c1cc2c(c(N(C)C)c1)C(=O)c1ccccc1C2=O	-7	83	?	39*	4.1µM*
CC(C)C[C@H]1C(=O)N2CCC[C@H]2[C@]2(O)O[C@](NC(=O)C3C=C4c5cccc6[nH]c(Br)c(c56)C[C@H]4N(C)C3)(C(C)C)C(=O)N12 (stereo not given in full)	-26	·	·	·	·
COCC1CCN(C(=O)c2cc(COc3ccc4c(c3)CCCC4)on2)C1 (stereo not given)	28	4	13%	20	1%
CCCn1nc(C(=O)Nc2cc(OCC)c(N3CCOCC3)cc2OCC)c2ccccc2c1=O	-92*	·	·	·	·
O=C(CSc1nnc(CNC(=O)c2cccs2)o1)Nc1ccc(Cl)cc1	-30	-5	2%	1	10µM*
O=C(Nc1ccc(N2CCOCC2)c(Cl)c1)c1ccccc1F	32	109*	94%	35*	·
Cn1c(-c2ccccc2)cnc1NCc1cccc([N+](=O)[O-])c1	20	15	3%	3	28%
NS(=O)(=O)c1ccc(CCNC(=O)CSc2cccs2)cc1	-16	-11	-1%	2	5%
N#Cc1cc(N2CCCCC2)c([N+](=O)[O-])cc1C#N	-64*	-6	3%	5	?
COc1cc([N+](=O)[O-])ccc1N/C=C/C(=O)c1cccs1	26	60*	313%	27*	275%
O=C(NCc1ccco1)c1ccc(Cn2c(SCc3ccccc3)nc3cccnc32)cc1	33	·	·	·	·
COc1ccc(S(=O)(=O)NNC(=O)C2COc3ccccc3O2)cc1[N+](=O)[O-] (stereo not given)	2	·	-3%	·	-16%
SMILES	HCMV antiviral	Shiga toxin inh	Pf growth 48h	Cycloheximide cs	Pf growth 96h
COc1ccc(-c2nc(S(=O)(=O)c3ccc(C)cc3)c(NCc3ccccc3)o2)cc1	-12	·	·	·	·
C(=N\Nc1nc2ccccc2[nH]1)/C1CCCCC1	-87*	114*	?	61*	?
O=C1C2C3C=CC(C4CC34)C2C(=O)N1CCCCN1CCN(c2ccc(F)cc2)CC1 (stereo not given)	31	·	·	·	·
O=C(OCC#CCNc1nnc(-c2cccc3ccccc23)o1)c1cccs1	·	·	?	·	5%
CC(/C=N/NC(=O)c1ccccc1F)c1ccccc1 (stereo not given)	4	165*	42%	30*	9%
CN(C)CCCNC(=O)/C(=C/c1ccc(-c2ccc([N+](=O)[O-])cc2)o1)NC(=O)c1ccccc1	-8	20	?	-2	?
CCN(CC)CCCNC(=S)Nc1ccc(Br)cc1	15	102*	124%	44*	?
Cc1ccc(NC(=O)C2CC(=O)N(Cc3ccccc3)C2)cc1S(=O)(=O)N1CCCCCC1 (stereo not given)	-77*	-8	?	-2	12µM*
CC(=C/c1ccccc1)/C=C1/SC(N2CCOCC2)=NC1=O	-18	30*	27%	23*	-14%
O=C1CNC(=S)N1c1nc2ccccc2s1	2	82*	2%	29*	?
Cc1ccc(S(=O)(=O)NC2c3cccc4cccc(c34)C2Sc2ncccn2)cc1 (stereo not given)	-21	-5	?	1	?
CCOc1ccc(N(CC(=O)Nc2ccc(OC)cc2)S(C)(=O)=O)cc1	52	53*	44%	39*	?
c1ccc(CN2CCN(Cc3cn4cccnc4n3)CC2)cc1	-23	96	1%	5	?
O=C(Nc1cccc(-n2cnnn2)c1)C1CCCN(C(=O)Cc2cccc(Cl)c2)C1 (stereo not given)	-23	·	·	·	·
Cc1ccc(-c2ccc(/C=N\NC(=O)c3cc4c(ccc5ccccc54)o3)o2)cc1[N+](=O)[O-]	-95*	10	?	-2	2.9µM*
CCCCn1c(N)c(N(Cc2ccccc2OC)C(=O)COc2ccccc2C#N)c(=O)[nH]c1=O	-29	2	-6%	-2	1%
COc1ccc(NC(=O)C2Cc3c(-c4ccc(NC(C)=O)cc4)ccnc3O2)cc1OC (stereo not given)	-36	·	·	·	·
CCCSc1nnc(CSc2nc(C)cc(C)n2)n1C	-21	-7	-12%	5	10µM*
CCC(=O)c1c(NC)cc(C)oc1=O	0	14	-16%	4	22%
CCSc1nc(C2CC2)cc(-c2cccs2)c1C#N	-32	10	·	16*	2%
COc1ccccc1-c1cc2c(Nc3cc(OC)c(OC)c(OC)c3)nccc2n1C	-39	·	·	·	·
O=C(O)c1ccc(-c2ccccc2)[nH]1	15	17	9%	-2	·
c1ccc(COc2ncnc3c2ncn3CCCNC2CCN(Cc3ccccc3)CC2)cc1	-86*	·	·	·	·
CCc1cc2c(=O)c(Oc3ccccc3F)c(C)oc2c(CN(C)C)c1O	32	-23	8.3µM*	-6	21%
CCCCC(=O)N(C)c1c(CC)nc2c(OCCOc3ccc(F)cc3)cccn12	3	·	·	·	·
SMILES	HCMV antiviral	Shiga toxin inh	Pf growth 48h	Cycloheximide cs	Pf growth 96h
O=C1C(=Cc2ccc(Br)o2)C(=O)c2ccccc21	·	-3	3%	30*	0%
CCCc1noc(-c2ccc(N3CCCCC3)c([N+](=O)[O-])c2)n1	27	·	·	·	·
C=CCN1C(=O)c2ccc(C(=O)N3CCN(S(=O)(=O)c4ccc(C(C)C)cc4)CC3)cc2C1=O	-16	·	17%	·	7%
CCOC(CNC(=O)c1cccn2c(=O)c3cc(Cl)ccc3nc12)OCC	-27	4	·	-4	?
Cc1cc(C(=O)COc2cccnc2[N+](=O)[O-])c(C)n1Cc1cccs1	15	147*	6%	43*	19%
N=C1/C(=C/c2ccc(OCc3ccccc3F)cc2)C(=O)N=C2SC(CC(=O)N3CCOCC3)=NN12	-7	85*	8%	23*	-5%
Nc1ccc(-c2nc3c(ccc4ccccc43)[nH]2)cc1	79	43*	?	25*	6%
Cc1cc(C)nc(NC(=O)c2cc3ccccc3o2)n1	-15	39	31%	4	15%
